The full list was thinned out, with hits kept by preference.
ST2 inh = blocks human ST2 binding to IL-33; 78,000 compounds, 2.3% hits; inhibition, % for hits at 17 µM; AlphaLISA ST2-Fc/biotin-IL-33 interaction, 1 h; Q01638; AID 1259354; in the data active means inhibition above about 30%
Target sequence (Q01638 whole entry, looked up): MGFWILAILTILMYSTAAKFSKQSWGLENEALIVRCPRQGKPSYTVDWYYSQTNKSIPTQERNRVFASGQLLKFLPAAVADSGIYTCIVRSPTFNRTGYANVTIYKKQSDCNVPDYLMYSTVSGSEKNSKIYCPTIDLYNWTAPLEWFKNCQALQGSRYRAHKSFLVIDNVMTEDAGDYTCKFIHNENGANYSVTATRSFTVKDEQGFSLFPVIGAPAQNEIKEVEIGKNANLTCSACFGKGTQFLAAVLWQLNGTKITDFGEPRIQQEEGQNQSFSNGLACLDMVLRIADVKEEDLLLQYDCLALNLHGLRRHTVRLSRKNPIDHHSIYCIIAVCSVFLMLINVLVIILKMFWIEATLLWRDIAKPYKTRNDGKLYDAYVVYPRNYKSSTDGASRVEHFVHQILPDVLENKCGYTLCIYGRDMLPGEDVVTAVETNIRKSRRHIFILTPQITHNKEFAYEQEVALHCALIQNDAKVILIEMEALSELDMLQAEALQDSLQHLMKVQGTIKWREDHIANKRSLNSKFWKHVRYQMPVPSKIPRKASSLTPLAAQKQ
* marks the source's active call; other numbers are inactive results; i = inactive; ! = a repeat was not active.

SMILES	ST2 inh
O=C1NC(=O)/C(=C\c2ccc(Cl)cc2Cl)S1	31%*
CCOc1cccc(C2CC(=O)Nc3n[nH]c(C4CCC4)c32)c1O (stereo not given)	i
CCCC(O)=C1C(=O)CC(C)(C)CC1=NCCc1ccccc1	i
COc1ccc2cc3cc(C(=O)NCCCN4CCCC4)oc3nc2c1	33%*!
CCc1ccc(N=Cc2cccc([N+](=O)[O-])c2O)cc1	i
N#Cc1cccc(NC(=S)N[C@H]2CO[C@H]3[C@@H]2OC[C@@H]3n2nnnc2-c2ccc3c(c2)OCO3)c1	i
CC(C)c1ccc(Nc2c(-c3ccc(O)cc3)nc3cnccn23)cc1	i
Cc1ccc(/C=c2\sc3nnc(-c4ccccc4Cl)n3c2=O)o1	37%*
CCc1ccc(S(=O)(=O)N=C2C=C(Nc3ccccc3OC)C(=O)c3ccccc32)cc1	95%*
Cc1[nH]c2c(c1C(=O)N1CCCN(CC3CC3)C(C(C)C)C1)C(=O)CCC2 (stereo not given)	i
CCCCC1=NN(C(=O)COc2ccc(Cl)c(C)c2)C(O)(C(F)(F)F)C1 (stereo not given)	i
O=[N+]([O-])c1cccc(C=Nc2nnc(-c3ccccc3)s2)c1	i
CN1C[C@@H](NC(=O)c2ccc(C(C)(C)C)cc2)C[C@H]1c1nc(-c2ccc3c(c2)OCO3)no1	64%*
O=C(NCCOc1ccccc1Cl)c1ccccc1I	i
N#CC1=C(N)SC(N)=C(C#N)C1c1ccc(Cl)cc1Cl	i
Cc1cc(C)c(C(=O)N2CCC3(C=Cc4ccccc43)CC2)c(=O)[nH]1	i
COc1cccc(-c2nnc(NC(=O)c3ccc(S(=O)(=O)N(C)C4CCCCC4)cc3)o2)c1	i
COC(=O)c1c(C)oc2cc(Br)c(OCC(=O)OCc3ccccc3)cc12	i
CC12CCC3C1C(c1c(cc(O)c(C(=O)c4ccccc4)c1O)O2)C3(C)C (stereo not given)	31%*
CC1=NN(c2ccccc2)C(=O)/C1=C\c1ccc(N(C)C)c(Br)c1	39%*
COc1ccccc1N1CCN(C(=O)Nc2ccc([N+](=O)[O-])cc2)CC1	i
N#Cc1ccc(-c2ccccc2)nc1SCC(=O)c1ccc(O)c(O)c1	i
CC(C)(C)c1ccc(S(=O)(=O)c2ccccc2)cc1	i
CC(CNC(=O)Cc1csc(-c2ccccc2)n1)n1cncn1 (stereo not given)	i
Cc1ccc(CNC(=O)C(C)Sc2nc3nc(C)cc(C)n3n2)cc1 (stereo not given)	i
SMILES	ST2 inh
CC1(C(=O)N2CCN(Cc3ccc(F)cc3)C(=O)C2)CCCO1 (stereo not given)	i
COc1ccc(OCc2nc(C#N)c(NCCN3CCOCC3)o2)cc1	i
CCc1nc([C@H]2CN(C)C[C@@H]2C(=O)N2CCc3ccccc3C2)c(C)[nH]1	i
O=C1N/C(=C\c2ccc(O)c(Cl)c2)C(=O)N1Cc1ccc(Cl)cc1	i
COc1ccc(C(=O)Nc2ccccc2F)cc1Br	i
COC(=O)[C@@H](NC(=O)c1cc(CCc2ccccc2)no1)c1ccccc1	i
COC(CN(C(C)=O)C1CCCc2c1[nH]c1ccc(C)cc21)OC (stereo not given)	i
COc1cccc(CNC(=O)C2C3C=CC4(CN(Cc5ccccc5Cl)C(=O)C24)O3)c1 (stereo not given)	i
CC1CC(=O)C2=C(C1)OC(N)=C(C#N)C2c1ccco1 (stereo not given)	i
CCc1nc(C)c(C(=O)N2CC[C@@H](c3sccc3C)[C@H](O)C2)o1	i
CCSc1nc2c(c(=O)n1-c1ccc(C)cc1)SCC2	33%*!
Cc1ccc(NC(=O)c2ccc(C(=O)Nc3ccc(C)cc3)cc2)cc1	i
O=c1cc(-c2ccc(O)cc2)oc2ccccc12	i
CCN(CC)c1ccc(N)c(C)c1	53%*
O=C(CN1C(=O)c2ccccc2C1=O)Nc1ccc(Br)cc1C(=O)O	i
CCCc1ccc(OCC(=O)Nc2sc3c(c2C(N)=O)CCC3)cc1	i
O=C1N=c2ccc(F)cc2=C1c1sc(Nc2ccc(Br)cc2)nc1O	i
COCC(=O)N[C@H]1C[C@@H](C(=O)NCc2ccccc2F)N(C)C1	i
C=CCN(CC=C)S(=O)(=O)c1ccc(C(=O)Nc2cc(C)on2)cc1	i
Cn1nc(C(=O)NCc2ccccc2)c2c1CCN(C(=O)CCC1CCCCC1)C2	i
O=C(NCc1ccco1)c1cc2cc3ccc(Cl)cc3nc2o1	34%*
O=C(Nc1cc2cccc([N+](=O)[O-])c2oc1=O)c1cccc(I)c1	i
O=C1OCCCN1CCn1ccnc1-c1nc2c(s1)CCCC2	i
CCCCN1C(=O)/C(=c2\sc3nc(-c4ccc(OC)cc4)nn3c2=O)c2ccccc21	i
Cc1cccc(N2C(=O)C3C4C=CC(O4)C3C2=O)c1C (stereo not given)	i
CCOc1ccc(NC(=O)c2c(-c3ccccc3)noc2C)c([N+](=O)[O-])c1	38%*

Screening results: PubChem, Paczesny and Yang Labs, IUPUI and University of Michigan
